Results reported in PubChem BioAssay (EPA / NIEHS).
Where “and” joins values, the source holds several entries; their conditions need not be identical. Identical values can stand only once. Inconclusive results are not listed. More than one record can exist for a structure, and the calls need not agree. Calls of active or inactive are those of the source. Rule for the calls, unless noted: active = hit-call score of the fitted dose curve at least 0.9, where 1 is the maximum; inactive = score below 0.9.

How the values were obtained:
[1] = target: Nuclear respiratory factor 1 (Homo sapiens) (UniProt Q16656); experiment: ATG_NRF1_CIS: Attagene CIS-FACTORIAL HepG2 Assay for human Nuclear Respiratory Factor 1 (NRF1) Orphan Gene (AID 2282987); settings: HepG2 NRF1 cis-element reporter, Attagene multiplex; actives raise or lower the signal
In short: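 Endogenous NRF1-driven reporter transcription in transfected HepG2 cells after 24 h treatment. Readout: RT-PCR products, 6-FAM labelled and resolved by capillary electrophoresis; changes fitted both directions relative to DMSO.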

[2] = ATG_NFI_CIS: Attagene CIS-FACTORIAL HepG2 Assay for human Nuclear Factor I (NFI) (AID 2282989); settings: HepG2 cis-regulatory reporter, NFI response element transcription; actives raise or lower the signal
In short: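 Reporter transcription driven by endogenous transcription factors in HepG2 cells; 24 h treatment. Quantitation by labelled RT-PCR fragments on capillary electrophoresis, gain- or loss-of-signal relative to DMSO.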

[3] = target: Myc proto-oncogene protein (Homo sapiens) (UniProt P01106); experiment: ATG_Myc_CIS: Attagene CIS-FACTORIAL HepG2 Assay for human Myelocytomatosis (Myc) Proto-Oncogene Transcription Factor (AID 2282990); settings: HepG2, Attagene cis-reporter transcription factor activity; actives raise or lower the signal
In short: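 Multiplexed cis-reporter transcription in HepG2 cells after 24 h chemical treatment. Reporter mRNA measured by RT-PCR and capillary electrophoresis fluorescence; activity fitted bidirectionally against DMSO control.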

[4] = ATG_NF_kB_CIS: Attagene CIS-FACTORIAL HepG2 Assay for human Nuclear Factor Kappa B (NF-kB) (AID 2282991); settings: HepG2 Attagene cis-factorial NF-kB reporter mRNA; actives raise or lower the signal
In short: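 Readout is reporter transcript level, gain or loss versus DMSO, measured 24 h post-dose via RT-PCR, fluorescent labelling and capillary electrophoresis. Human HepG2 liver cells carried transiently transfected CIS reporter constructs reflecting endogenous factors.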

[5] = ATG_NRF2_ARE_CIS: Attagene CIS-FACTORIAL HepG2 Assay for human Nuclear Factor Erythroid 2 Related Factor 2 (NFR2) response to Antioxidant Response Elements (ARE) (AID 2282992); settings: HepG2 Attagene ARE/NRF2 reporter, transcription factor activity; actives raise or lower the signal
In short: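 HepG2 cells transiently transfected with multiplexed cis-element reporter constructs, 24 h after chemical dosing; reporter mRNA quantified by RT-PCR, fluorescent primer extension, HpaI digestion and capillary electrophoresis. Bidirectional fit relative to DMSO.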

[6] = ATG_Oct_MLP_CIS: Attagene CIS-FACTORIAL HepG2 Assay for human Octamer-Binding Transcription Factor (Oct) (AID 2282993); settings: HepG2 Attagene cis-factorial Oct reporter, mRNA; actives raise or lower the signal
In short: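 Transfected HepG2 cells, 24 h treatment. Reporter mRNA quantified by RT-PCR–capillary electrophoresis; bidirectional fitting against DMSO.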

[7] = target: Cellular tumor antigen p53 (Homo sapiens) (UniProt P04637); experiment: ATG_p53_CIS: Attagene CIS-FACTORIAL HepG2 Assay for human p53 Transcription Factor (AID 2282994); settings: HepG2 p53 cis-element reporter, Attagene mRNA; actives raise or lower the signal
In short: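 HepG2 cells transiently transfected with cis-regulated multiple reporter transcription units, dosed 24 h. Reporter mRNA measured by RT-PCR, 6-FAM primer extension, HpaI digestion and capillary electrophoresis; bidirectional fit relative to DMSO.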

[8] = BSK_3C_TissueFactor: BioMAP Diversity Plus: 3C Assay for Tissue Factor Biomarker Activity (AID 2282997); settings: BioMAP 3C HUVEC, tissue factor biomarker readout; actives raise or lower the signal
In short: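 Primary human umbilical vein endothelial cells in the 3C system were exposed to test chemical for 24 h, then Tissue Factor measured by ELISA. Activity was fitted bidirectionally against DMSO as negative control and baseline.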

[9] = BSK_3C_uPAR: BioMAP Diversity Plus: 3C Assay for Urokinase-type plasminogen activator receptor (uPAR) Biomarker Activity (AID 2282998); settings: BioMAP 3C HUVEC, uPAR biomarker ELISA; actives raise or lower the signal
In short: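 Readout: ELISA for surface uPAR. System: human umbilical vein endothelial primary cells, 24 h after chemical exposure. Analysis: bidirectional fit, DMSO baseline.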

[10] = BSK_3C_VCAM1: BioMAP Diversity Plus: 3C Assay for Vascular cell adhesion molecule 1 (VCAM1) Biomarker Activity (AID 2282999); settings: BioMAP 3C HUVEC, VCAM1 ELISA, cytokine-stimulated; actives raise or lower the signal
In short: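 Human umbilical vein endothelial cells were dosed with compound for 24 h, after which cell-surface VCAM-1 was quantified by ELISA. Bidirectional curve fitting used DMSO as negative control and activity baseline.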

[11] = BSK_4H_Eotaxin3: BioMAP Diversity Plus: 4H Assay for Eotaxin 3 Biomarker Activity (AID 2283000); settings: primary human endothelial cells (HUVEC); actives raise or lower the signal
In short: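 HUVEC, 24 h post-dose, ELISA for Eotaxin-3/CCL26. Gain or loss of signal fitted bidirectionally vs DMSO baseline.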

[12] = target: human Peroxisome Proliferator-activated Receptor alpha (PPARa), PPARA (gene 5465) (UniProt Q07869); experiment: ATG_PPARa_TRANS: Attagene TRANS-FACTORIAL HepG2 Assay for human Peroxisome Proliferator-activated Receptor alpha (PPARa) (AID 2283001; active = hit-call score of the fitted dose curve at least 0.9, where 1 is the maximum)
In short: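 Gain-of-signal endpoint: reporter mRNA induction relative to DMSO, detected by fluorescent RT-PCR and capillary electrophoresis. HepG2 cells transiently carried GAL4-UAS-driven reporter units plus NR-Gal4 fusion; exposure lasted 24 h.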

[13] = target: human Peroxisome Proliferator-activated Receptor delta (PPARd), PPARD (gene 5467) (UniProt Q03181); experiment: ATG_PPARd_TRANS: Attagene TRANS-FACTORIAL HepG2 Assay for human Peroxisome Proliferator-activated Receptor delta (PPARd) (AID 2283002; active = hit-call score of the fitted dose curve at least 0.9, where 1 is the maximum)
In short: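 Multiplexed trans-activation format: HepG2 liver cells expressing exogenous NR-Gal4 chimeras and GAL4-UAS reporters were exposed for 24 h. Reporter mRNA was detected by RT-PCR with capillary electrophoresis fluorescence; activity fitted as gain of signal relative to DMSO.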

[14] = read-out: Intercellular Adhesion Molecule 1 (ICAM1), ICAM1 (gene 3383); experiment: BSK_3C_ICAM1: BioMAP Diversity Plus: 3C Assay for Intercellular Adhesion Molecule 1 (ICAM1) Biomarker Activity (AID 2283003); settings: primary human endothelial cells (HUVEC); actives raise or lower the signal
In short: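 ICAM-1 levels measured by ELISA after HUVEC cultures in the 3C system had been dosed for 24 h. Gain or loss of signal relative to DMSO was fitted in both directions.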

[15] = target: human Retinoic Acid Receptor beta (RARb), RARB (gene 5915) (UniProt P10826); experiment: ATG_RARb_TRANS: Attagene TRANS-FACTORIAL HepG2 Assay for human Retinoic Acid Receptor beta (AID 2283004; active = hit-call score of the fitted dose curve at least 0.9, where 1 is the maximum)
In short: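 HepG2 cells transiently transfected with multiplexed GAL4-UAS reporter units expressing chimeric NR–Gal4 fusions; 24 h compound exposure. Reporter mRNA quantified by RT-PCR, 6-FAM labelling, HpaI digestion and capillary electrophoresis; gain-of-signal fitted against DMSO baseline.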

[16] = target: Retinoic acid receptor alpha (Homo sapiens) (UniProt P10276); experiment: ATG_RARa_TRANS: Attagene TRANS-FACTORIAL HepG2 Assay for human Retinoic Acid Receptor alpha (RARa) (AID 2283005; active = hit-call score of the fitted dose curve at least 0.9, where 1 is the maximum)
In short: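 HepG2 cells transiently transfected with multiple reporter units expressing chimeric RARα-GAL4 fusion, with GAL4-UAS-driven reporters. After 24 h compound exposure, reporter mRNA induction quantified by RT-PCR and capillary electrophoresis with fluorescent labeling; gain-of-signal fitted relative to DMSO control.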

[17] = BSK_3C_Proliferation: Cell Proliferation Assessment in the BioMAP Diversity Plus: 3C Assay (AID 2283006); settings: primary human endothelial cells (HUVEC);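 for AC50: potency may reflect either rise or fall in cell number versus DMSO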
In short: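 Read-out is total protein by SRB absorbance at 560 nm, taken as a proxy for relative cell number. Primary human umbilical vein endothelium cultured below confluence was dosed for 48 h, TCA-fixed and SRB-stained; curves were fitted bidirectionally versus DMSO.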

[18] = target: Peroxisome proliferator-activated receptor gamma (Homo sapiens) (UniProt P37231); experiment: ATG_PPARg_TRANS: Attagene TRANS-FACTORIAL HepG2 Assay for human Peroxisome Proliferator-activated Receptor-gamma (PPARg) (AID 2283007; active = hit-call score of the fitted dose curve at least 0.9, where 1 is the maximum)
In short: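 After 24 h of chemical exposure, transfected HepG2 cells carrying PPARγ-Gal4 chimera reporter constructs are lysed for RNA. Reporter transcripts are measured by RT-PCR and capillary electrophoresis with fluorescent labelling, and gain of signal is fitted versus DMSO.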

[19] = target: Nuclear receptor subfamily 1 group I member 2 (Homo sapiens) (UniProt O75469); experiment: ATG_PXR_TRANS: Attagene TRANS-FACTORIAL HepG2 Assay for human Pregnane X Receptor (PXR) (AID 2283008; active = hit-call score of the fitted dose curve at least 0.9, where 1 is the maximum)
In short: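 HepG2 cells transiently transfected with GAL4-UAS reporter units and PXR-Gal4 chimera, exposed 24 h. Reporter mRNA quantified by RT-PCR, fluorescent labelling, HpaI digestion and capillary electrophoresis; gain of signal vs DMSO.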

[20] = target: human Retinoic Acid Receptor gamma (RARg), RARG (gene 5916) (UniProt P13631); experiment: ATG_RARg_TRANS: Attagene TRANS-FACTORIAL HepG2 Assay for human Retinoic Acid Receptor gamma (RARg) (AID 2283009; active = hit-call score of the fitted dose curve at least 0.9, where 1 is the maximum)
In short: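 Transient transfection of HepG2 with multi-reporter constructs, then 24 h chemical treatment. Total RNA isolated, reverse-transcribed, PCR-amplified, fluorescently labelled and resolved by capillary electrophoresis; activity scored as mRNA induction versus DMSO.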

Measured: AC50

Myc proto-oncogene protein (Homo sapiens), sequence (P01106 whole entry, looked up): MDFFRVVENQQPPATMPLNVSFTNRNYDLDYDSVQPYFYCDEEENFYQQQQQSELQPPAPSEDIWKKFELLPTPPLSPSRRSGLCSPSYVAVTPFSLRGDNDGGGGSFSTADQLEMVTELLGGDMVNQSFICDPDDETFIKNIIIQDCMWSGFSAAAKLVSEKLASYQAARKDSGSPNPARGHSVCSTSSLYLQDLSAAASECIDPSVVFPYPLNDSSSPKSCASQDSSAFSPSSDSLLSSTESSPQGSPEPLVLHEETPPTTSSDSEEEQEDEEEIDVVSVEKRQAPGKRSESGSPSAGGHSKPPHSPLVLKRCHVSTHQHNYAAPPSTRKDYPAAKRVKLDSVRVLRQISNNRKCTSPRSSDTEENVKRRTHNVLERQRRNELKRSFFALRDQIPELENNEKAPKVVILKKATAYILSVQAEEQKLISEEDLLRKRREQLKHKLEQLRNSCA
Cellular tumor antigen p53 (Homo sapiens), sequence (P04637 whole entry, looked up): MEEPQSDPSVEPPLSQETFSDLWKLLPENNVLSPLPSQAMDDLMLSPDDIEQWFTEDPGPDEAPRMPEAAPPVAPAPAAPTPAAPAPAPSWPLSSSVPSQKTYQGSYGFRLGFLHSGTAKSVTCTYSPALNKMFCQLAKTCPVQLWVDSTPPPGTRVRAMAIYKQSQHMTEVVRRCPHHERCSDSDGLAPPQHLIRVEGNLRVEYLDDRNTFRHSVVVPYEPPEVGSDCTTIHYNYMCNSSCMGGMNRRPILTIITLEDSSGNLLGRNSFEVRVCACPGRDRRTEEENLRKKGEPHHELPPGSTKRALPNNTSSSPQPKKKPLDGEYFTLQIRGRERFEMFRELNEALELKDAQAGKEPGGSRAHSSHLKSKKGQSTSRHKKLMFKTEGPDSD
human Retinoic Acid Receptor beta (RARb), RARB (gene 5915), sequence (P10826 whole entry, looked up, the tested form may be a part): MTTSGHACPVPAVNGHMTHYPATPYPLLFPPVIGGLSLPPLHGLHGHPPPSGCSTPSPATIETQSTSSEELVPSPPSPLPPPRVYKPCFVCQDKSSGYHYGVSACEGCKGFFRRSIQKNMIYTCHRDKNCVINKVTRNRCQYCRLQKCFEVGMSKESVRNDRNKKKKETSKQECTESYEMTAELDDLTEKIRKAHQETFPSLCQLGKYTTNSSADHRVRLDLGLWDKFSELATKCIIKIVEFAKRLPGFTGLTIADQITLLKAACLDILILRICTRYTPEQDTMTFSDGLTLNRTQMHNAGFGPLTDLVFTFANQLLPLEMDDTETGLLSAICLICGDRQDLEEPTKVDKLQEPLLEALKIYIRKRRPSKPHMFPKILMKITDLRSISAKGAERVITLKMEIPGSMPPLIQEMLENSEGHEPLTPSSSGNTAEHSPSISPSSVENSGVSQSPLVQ
Nuclear receptor subfamily 1 group I member 2 (Homo sapiens), sequence (O75469 whole entry, looked up, the tested form may be a part): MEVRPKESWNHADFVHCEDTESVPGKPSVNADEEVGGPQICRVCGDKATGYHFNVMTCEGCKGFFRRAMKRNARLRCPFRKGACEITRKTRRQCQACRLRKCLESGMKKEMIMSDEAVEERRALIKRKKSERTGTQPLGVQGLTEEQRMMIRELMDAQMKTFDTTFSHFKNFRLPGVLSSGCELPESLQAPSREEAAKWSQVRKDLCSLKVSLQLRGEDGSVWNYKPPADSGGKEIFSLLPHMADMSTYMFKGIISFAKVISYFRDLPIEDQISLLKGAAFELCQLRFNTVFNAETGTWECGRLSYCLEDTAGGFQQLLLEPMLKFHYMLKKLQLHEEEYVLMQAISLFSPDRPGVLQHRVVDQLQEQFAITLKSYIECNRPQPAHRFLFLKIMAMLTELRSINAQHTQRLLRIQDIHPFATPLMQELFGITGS
Peroxisome proliferator-activated receptor gamma (Homo sapiens), sequence (P37231 whole entry, looked up, the tested form may be a part): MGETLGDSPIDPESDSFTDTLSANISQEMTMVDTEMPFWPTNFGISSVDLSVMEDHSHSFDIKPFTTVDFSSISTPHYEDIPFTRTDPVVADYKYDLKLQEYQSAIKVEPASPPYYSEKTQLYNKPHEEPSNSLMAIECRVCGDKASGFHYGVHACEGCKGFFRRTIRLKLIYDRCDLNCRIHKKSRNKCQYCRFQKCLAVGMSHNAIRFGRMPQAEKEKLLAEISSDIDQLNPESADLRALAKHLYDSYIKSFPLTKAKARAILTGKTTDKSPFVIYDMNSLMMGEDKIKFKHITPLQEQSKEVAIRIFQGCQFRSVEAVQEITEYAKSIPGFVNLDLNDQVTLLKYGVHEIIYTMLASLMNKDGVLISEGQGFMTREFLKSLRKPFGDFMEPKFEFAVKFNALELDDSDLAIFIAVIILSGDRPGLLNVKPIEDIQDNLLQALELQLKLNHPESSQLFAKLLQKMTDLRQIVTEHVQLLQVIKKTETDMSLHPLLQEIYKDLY
human Retinoic Acid Receptor gamma (RARg), RARG (gene 5916), sequence (P13631 whole entry, looked up): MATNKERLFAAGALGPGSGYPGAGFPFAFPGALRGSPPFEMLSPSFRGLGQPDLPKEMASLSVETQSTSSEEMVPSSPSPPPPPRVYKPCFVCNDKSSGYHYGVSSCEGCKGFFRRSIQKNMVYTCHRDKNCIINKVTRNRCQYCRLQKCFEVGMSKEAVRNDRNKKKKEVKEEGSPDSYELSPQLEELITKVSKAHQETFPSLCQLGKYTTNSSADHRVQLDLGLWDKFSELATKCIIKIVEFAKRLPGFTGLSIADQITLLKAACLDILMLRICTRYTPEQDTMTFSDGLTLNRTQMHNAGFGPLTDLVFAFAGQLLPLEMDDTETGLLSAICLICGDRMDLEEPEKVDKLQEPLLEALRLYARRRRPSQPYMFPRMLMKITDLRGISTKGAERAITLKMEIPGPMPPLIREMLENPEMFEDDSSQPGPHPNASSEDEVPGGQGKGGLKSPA
Nuclear respiratory factor 1 (Homo sapiens), sequence (Q16656 whole entry, looked up): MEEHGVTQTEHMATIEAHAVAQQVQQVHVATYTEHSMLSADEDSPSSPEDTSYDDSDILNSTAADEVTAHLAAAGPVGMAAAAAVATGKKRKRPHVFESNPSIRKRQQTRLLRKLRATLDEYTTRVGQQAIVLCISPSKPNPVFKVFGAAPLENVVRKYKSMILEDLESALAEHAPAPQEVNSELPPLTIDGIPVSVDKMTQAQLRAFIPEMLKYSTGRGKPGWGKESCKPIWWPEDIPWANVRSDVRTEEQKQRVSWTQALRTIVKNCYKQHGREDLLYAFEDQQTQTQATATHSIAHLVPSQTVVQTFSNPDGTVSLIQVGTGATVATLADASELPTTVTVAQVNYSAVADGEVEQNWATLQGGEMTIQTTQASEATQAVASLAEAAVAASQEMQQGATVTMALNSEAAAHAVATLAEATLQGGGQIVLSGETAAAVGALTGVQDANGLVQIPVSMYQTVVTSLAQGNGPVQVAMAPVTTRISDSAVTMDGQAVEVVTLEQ
human Peroxisome Proliferator-activated Receptor alpha (PPARa), PPARA (gene 5465), sequence (Q07869 whole entry, looked up, the tested form may be a part): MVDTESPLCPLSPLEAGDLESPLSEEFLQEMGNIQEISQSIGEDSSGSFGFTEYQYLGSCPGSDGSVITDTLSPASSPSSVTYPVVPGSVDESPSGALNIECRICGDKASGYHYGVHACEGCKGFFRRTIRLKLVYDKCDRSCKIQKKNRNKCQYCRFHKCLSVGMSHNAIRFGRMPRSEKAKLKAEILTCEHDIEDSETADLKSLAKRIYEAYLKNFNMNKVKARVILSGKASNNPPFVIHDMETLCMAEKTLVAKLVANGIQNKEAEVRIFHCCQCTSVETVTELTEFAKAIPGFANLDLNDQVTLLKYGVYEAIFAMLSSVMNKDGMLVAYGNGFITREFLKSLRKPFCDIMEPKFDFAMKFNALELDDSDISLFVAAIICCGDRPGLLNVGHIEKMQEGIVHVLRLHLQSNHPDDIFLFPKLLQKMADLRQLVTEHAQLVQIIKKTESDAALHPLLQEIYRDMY
human Peroxisome Proliferator-activated Receptor delta (PPARd), PPARD (gene 5467), sequence (Q03181 whole entry, looked up, the tested form may be a part): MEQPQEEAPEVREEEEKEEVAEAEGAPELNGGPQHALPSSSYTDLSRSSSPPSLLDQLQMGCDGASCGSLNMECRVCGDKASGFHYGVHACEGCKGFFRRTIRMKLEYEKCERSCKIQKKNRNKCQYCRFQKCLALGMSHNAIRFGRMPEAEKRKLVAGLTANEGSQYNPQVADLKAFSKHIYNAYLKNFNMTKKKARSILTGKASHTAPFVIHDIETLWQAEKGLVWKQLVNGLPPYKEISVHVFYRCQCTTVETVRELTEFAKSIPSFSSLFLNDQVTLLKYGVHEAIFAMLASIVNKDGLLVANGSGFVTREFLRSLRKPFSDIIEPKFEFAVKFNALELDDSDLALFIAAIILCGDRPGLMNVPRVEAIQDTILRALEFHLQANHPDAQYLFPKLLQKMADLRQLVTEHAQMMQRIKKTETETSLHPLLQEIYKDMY
Retinoic acid receptor alpha (Homo sapiens), sequence (P10276 whole entry, looked up, the tested form may be a part): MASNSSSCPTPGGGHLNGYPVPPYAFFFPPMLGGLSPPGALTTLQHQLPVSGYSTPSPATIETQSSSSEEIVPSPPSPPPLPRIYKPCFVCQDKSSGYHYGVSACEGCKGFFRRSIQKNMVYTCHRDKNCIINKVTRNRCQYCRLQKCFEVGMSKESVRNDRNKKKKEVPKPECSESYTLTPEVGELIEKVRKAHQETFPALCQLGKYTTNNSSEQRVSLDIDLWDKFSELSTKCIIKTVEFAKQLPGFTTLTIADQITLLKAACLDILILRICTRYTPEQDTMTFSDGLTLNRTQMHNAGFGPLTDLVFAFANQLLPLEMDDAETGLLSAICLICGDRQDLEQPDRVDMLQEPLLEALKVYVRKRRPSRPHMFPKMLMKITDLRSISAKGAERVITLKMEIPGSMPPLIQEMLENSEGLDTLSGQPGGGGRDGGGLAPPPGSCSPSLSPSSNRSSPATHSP

CC(C)(C)C(=O)CC(=O)C(F)(F)C(F)(F)C(F)(F)F
active: [17] 43.3 µM and 44.3 µM
inactive: all other assays above

C#C[C@]1(O)CC[C@H]2[C@@H]3CCc4cc(OC)ccc4[C@H]3CC[C@@]21C
active: [5] 18 µM | [11] 2.22 µM | [17] 31.1 µM | [19] 4.66 µM
not listed: [13] | [16] | [18] | [20]
inactive: all other assays above

OCC(F)(F)C(F)(F)C(F)(F)C(F)F
not listed: [15] | [16] | [18] | [20]
inactive: all other assays above

OCCCC(F)(F)C(F)(F)C(F)(F)C(F)(F)C(F)(F)C(F)(F)C(F)(F)F
inactive: [1] | [3] | [4] | [7] | [12] | [13] | [18] | [19] | [20]
active: [1] 126 µM | [3] 79.9 µM | [4] 73.6 µM | [5] 67.1 µM and 133 µM | [6] 50 µM and 245 µM | [8] 54.8 µM and 21.6 µM | [9] 44.8 µM and 43.5 µM | [10] 24.3 µM and 20.5 µM | [11] 45.2 µM and 43.2 µM | [14] 45.1 µM and 52.9 µM | [17] 10.3 µM and 10.4 µM

OCCCC(F)(F)C(F)(F)C(F)(F)F
not listed: [14] | [15] | [16]
inactive: all other assays above

C=CC(=O)OCC(F)(F)C(F)(F)C(F)(F)C(F)(F)COC(=O)C=C
inactive: [1] | [12] | [13] | [15] | [19]
active: [2] 50 µM | [3] 65.2 µM | [4] 38.4 µM | [5] 12.8 µM | [6] 21.5 µM | [7] 79.4 µM | [8] 24.9 µM and 35.5 µM | [9] 22.9 µM and 28.2 µM | [10] 26.7 µM and 21.6 µM | [11] 20 µM and 18 µM | [14] 47.1 µM and 48.3 µM | [17] 9.61 µM and 8.46 µM | [18] 37.8 µM
